In PubChem BioAssay (NCI):
Values joined by “and” are separate entries in the source; they are usually repeats but may differ in a detail not shown here. Equal entries are not always repeated. About 83,000 compounds went through this panel and 20% of them were active in at least one assay; those are over-represented in the sample as a whole.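 The test compound was applied at a single concentration to cells in 96-well plates for 48 hours, and percent growth was recorded.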 Some compounds were tested as several samples or in several runs, with calls that do not always agree. Active and inactive are the calls of the source.

Tested on: SR leukemia
Assay: NCI-60 one-dose screen, 48 h (100 = growth as untreated, 0 = no growth, -100 = all killed)
Settings: 10 µM
Method: Growth inhibition of the SR human tumor cell line is measured as a screen for anti-cancer activity. Cells are grown in 96 well plates and exposed to the test compound for 48 hours. Compounds are tested at a single concentration, which is 10^-5 M for most compounds. The reported endpoint is percent growth (GI% or GIPRCNT), where numbers from 0 - 100% represent growth inhibition, and numbers from -100% - 0 represent cell death. For example, a value of 40 represents 60% growth inhibition. A value of 0 means no net growth occurred over the course of the experiment. A value of -40 indicates 40% of cells at the beginning of the experiment died by the end of the experiment. A value of -100 means all cells are dead at the end of the experiment.
NCI-60 Human Tumor Cell Lines Screen was performed using the standard one-dose NCI protocol, which is described in more detail at https://dtp.cancer.gov/discovery_development/nci-60/default.htm.
Compounds with GIPRCNT values below 10 were considered active. Activity score was based on GIPRCNT using the following formula: […]
Score is 0 for GIPRCNT values of 100 or above, 50 for GIPRCNT values of 0, and 100 for GIPRCNT values of -100.

SMILES | growth
CC1(C)OB(c2ccc(Cn3cc(F)c(=O)[nH]c3=O)cc2)OC1(C)C | 106% (inactive)
COc1ccc(Cl)cc1C(=O)NCCc1ccc(S(=O)(=O)NC(=O)NC2CCCCC2)cc1 | 105% (inactive) and 90% (inactive)
O=C(O)c1sccc1O | 67.7% (inactive)

Same assay, conditions: 10 µM unless noted

SMILES | growth
Nc1ccc2ccc(N)cc2c1 | 36.8% (inactive)
Nc1ccc(N=Nc2ccc(S(=O)(=O)O)cc2)cc1S(=O)(=O)O | 108% (inactive) and 157% (inactive)
C/C(=N\NC(=O)c1ccncc1)c1ccccc1O | 17.7% (inactive) and 16% (inactive)
Nc1ccc2[nH]c(-c3ccccc3)cc(=O)c2c1 | 4.32% (active)
O=[N+]([O-])c1ccc(-n2[nH]nnc2=S)cc1 | 92.1% (inactive)
CC(C)Cc1ccc(C(C)C(=O)NCc2ccc(Cn3c(=O)sn(CCCI)c3=O)cc2)cc1 (stereo not given) | 56.4% (inactive) and 2.84% (active)
NC(=S)NS(=O)(=O)c1ccc(N)cc1 | 96.5% (inactive)
NC(=S)NN=C1CCC(C2CCCCC2)CC1 (stereo not given) | 125% (inactive)
CC(=O)NC(Cc1ccccc1)C(=O)Oc1ccc2ccccc2c1 (stereo not given) | 113% (inactive)
CC1=C(/C=C/C(C)=C/C=C/C(C)=C/C=N/NC(=S)NC(=S)N/N=C/C=C(C)/C=C/C=C(C)/C=C/C2=C(C)CCCC2(C)C)C(C)(C)CCC1 | 23.6% (inactive) and 1.02% (active)
O=Nc1ccc(O)cc1 | 79.4% (inactive) and 74.3% (inactive)
NC(=O)C1CC2C=CC1C2 (stereo not given) | 112% (inactive) and 105% (inactive)
CC(C(=O)O)n1cc(C#N)c(=O)[nH]c1=O (stereo not given) | 93.5% (inactive) and 99.9% (inactive)
CCOC(=O)c1sc(N)nc1-c1ccccc1 | 90.2% (inactive)
Cc1nn(-c2ccc(Cl)cc2)c2ncnc(N/N=C/c3ccccc3O)c12 | 4.8% (active) and 5.64% (active)
COc1ccccc1NC(=O)OCC#CCOC(=O)Nc1ccccc1OC | 88% (inactive) and 61.5% (inactive)
CCN(CC)CCCC(C)Nc1ccnc2cc(Oc3ccccc3)ccc12 (stereo not given) | 9.09% (active) and 33.9% (inactive)

SMILES | growth
CC1CCCC(=O)O1 (stereo not given) | 104% (inactive)
Cc1ccc(-c2noc(CC(=O)c3ccc([N+](=O)[O-])cc3)n2)cc1 | 98.1% (inactive)
O=[N+]([O-])c1ccc(/C=N\NC(=S)Nc2ccc(F)cc2)cc1 | 99.7% (inactive)
S=C(S)N1CCCC1 | 65.2% (inactive) and 83.6% (inactive)
CCCCCCCCCCCCCCCc1cc(O)ccc1N | 74.7% (inactive) and 37.7% (inactive)
O=C1NC(=O)C2(CCc3ccccc32)N1 (stereo not given) | 111% (inactive) and 95.6% (inactive)
COc1cc(C(=O)c2ccc3c(c2)OCO3)cc(OC)c1OC | 19.8% (inactive) and 12% (inactive)
CNC(=O)c1cccnc1 | 87.4% (inactive)
COc1cc(Nc2nc3ccccc3nc2NS(=O)(=O)c2ccc(NC(=O)c3ccc(C)c(OC)c3)cc2)cc(OC)c1 | 31.3% (inactive) and 8.54% (active)
O=C(/C=C/c1ccccn1)c1ccccc1O | 4.76% (active)
c1ccc2c(CC3=NCCN3)cccc2c1 | 101% (inactive)
COc1cc(NS(C)(=O)=O)ccc1Nc1c2ccccc2nc2c(C)cccc12 | 4.23% (active) and -21.5% (active)
OCc1ccccn1 | 96.9% (inactive)
O=C1c2ccccc2C(=O)c2c(NCCNCCO)ccc(NCCNCCO)c21 | 57.6% (inactive) and 5.34% (active) and -17.9% (active)
CCCCCN(CCCCC)CC(O)c1cc2c(c3ccccc13)CCCC2 (stereo not given) | 11.1% (inactive) and 14.2% (inactive)
CC(=O)Nc1ccc2cc3ccc(NC(C)=O)cc3nc2c1 | 72.3% (inactive)
CC(=O)Oc1cc(C(=O)O)cc(OC(C)=O)c1OC(C)=O | 117% (inactive) and 101% (inactive)

Same assay, conditions: 50 µM

SMILES | growth
CC1(C)OB(c2ccc(Cn3cc(F)c(=O)[nH]c3=O)cc2)OC1(C)C | 39.5% (inactive)

Same assay, conditions: 100 µM

SMILES | growth
COc1ccc(Cl)cc1C(=O)NCCc1ccc(S(=O)(=O)NC(=O)NC2CCCCC2)cc1 | 61.3% (inactive)
O=C(O)c1sccc1O | 4.33% (active)
